{"source": "ChEMBL document CHEMBL5606460", "about": "“ASAP - DENV-2 NS2B-NS3 protease fluorescence single point” (2024)", "target": "Genome polyprotein (dengue virus type 2) (UniProt P29990)", "key": {"[1]": {"conditions": "Thailand/16681/1984, Concentration 25.0 uM, Number of replicates 1.0"}}, "note": "Screen size: about 2,000 compounds; about 110 (5.5%) showed an effect of 50% or more. Many of the other results were omitted from the sample, so strong results are more common in it than they were. Residues, ends and D or L forms follow the SMILES beside them. *: point of attachment. pNA = O=[N+]([O-])c1ccc(N*)cc1; Boc = CC(C)(C)OC(=O)*"}
{"smiles": "CC(C)Nc1nc2cc(NCc3cccc(C(N)=O)c3)ccc2[nH]1", "values": [{"measurement": "inhibition", "setting": "Thailand/16681/1984, Concentration 49.5 uM, Number of replicates 2.0, Standard deviation 0.023235641877752903 %", "result": -0.517, "unit": "%"}, {"measurement": "inhibition", "setting": "Thailand/16681/1984, Concentration 99.01 uM, Number of replicates 2.0, Standard deviation 0.06423980503181957 %", "result": 1.24, "unit": "%"}, {"measurement": "inhibition", "setting": "Thailand/16681/1984, Concentration 198.0 uM, Number of replicates 2.0, Standard deviation 0.8255495407458023 %", "result": 3.31, "unit": "%"}]}
{"smiles": "CSCC[C@H](NC(=O)OC(C)(C)C)C(=O)N1CCC[C@H]1C(=O)Nc1ccc([N+](=O)[O-])cc1", "note": "(Boc-Met-Pro-pNA)", "values": [{"measurement": "inhibition", "setting": "Thailand/16681/1984, Concentration 49.5 uM, Number of replicates 2.0, Standard deviation 0.6934296230825803 %", "result": 10.3, "unit": "%"}, {"measurement": "inhibition", "setting": "Thailand/16681/1984, Concentration 99.01 uM, Number of replicates 2.0, Standard deviation 0.4989876662884813 %", "result": 17.1, "unit": "%"}, {"measurement": "inhibition", "setting": "Thailand/16681/1984, Concentration 198.0 uM, Number of replicates 2.0, Standard deviation 0.32485037523299065 %", "result": 29.3, "unit": "%"}]}
{"smiles": "CNC(=O)C1CCC(Nc2nc(Cl)cc3c(F)cccc23)CC1", "note": "(stereo unspecified)", "values": [{"measurement": "inhibition", "setting": "Thailand/16681/1984, Concentration 49.95 uM, Number of replicates 2.0, Standard deviation 5.365912193998162 %", "result": -9.93, "unit": "%"}]}
{"smiles": "C[C@@H](NC(=O)C1CCN(c2ccc(C=O)cc2)CC1)c1ccc2ccccc2c1", "values": [{"measurement": "inhibition", "setting": "[1]", "result": 1.94, "unit": "%"}]}
{"smiles": "Cc1nn(C)nc1-c1nn(C)cc1NC(=O)c1ccccc1C(F)(F)F", "values": [{"measurement": "inhibition", "setting": "Thailand/16681/1984, Concentration 49.5 uM, Number of replicates 2.0, Standard deviation 2.7709187614774393 %", "result": -3.06, "unit": "%"}, {"measurement": "inhibition", "setting": "Thailand/16681/1984, Concentration 99.01 uM, Number of replicates 2.0, Standard deviation 2.812620033505876 %", "result": -2.31, "unit": "%"}, {"measurement": "inhibition", "setting": "Thailand/16681/1984, Concentration 198.0 uM, Number of replicates 2.0, Standard deviation 2.009504923047635 %", "result": -2.5, "unit": "%"}]}
{"smiles": "O=Cc1ccc(N2CCC(C(=O)N3CCCCC[C@H]3c3ccco3)CC2)cc1", "values": [{"measurement": "inhibition", "setting": "[1]", "result": 13.4, "unit": "%"}]}
{"smiles": "Cn1oc(C(=O)Nc2cc(Cl)cc(C(=O)NC(C)(C)CO)c2)cc1=O", "values": [{"measurement": "inhibition", "setting": "Thailand/16681/1984, Concentration 49.5 uM, Number of replicates 2.0, Standard deviation 0.8141956117621647 %", "result": -0.341, "unit": "%"}, {"measurement": "inhibition", "setting": "Thailand/16681/1984, Concentration 99.01 uM, Number of replicates 2.0, Standard deviation 1.5201786631370027 %", "result": 0.297, "unit": "%"}, {"measurement": "inhibition", "setting": "Thailand/16681/1984, Concentration 198.0 uM, Number of replicates 2.0, Standard deviation 2.6564108106217375 %", "result": 1.39, "unit": "%"}]}
{"smiles": "C[C@@H](O)CNC(=O)c1cc(Cl)ccc1NS(=O)(=O)c1ccc(Oc2ccccc2Cl)cc1", "values": [{"measurement": "inhibition", "setting": "Thailand/16681/1984, Concentration 49.5 uM, Number of replicates 2.0, Standard deviation 1.4145601780552486 %", "result": 30.4, "unit": "%"}, {"measurement": "inhibition", "setting": "Thailand/16681/1984, Concentration 99.01 uM, Number of replicates 2.0, Standard deviation 0.06674442365142796 %", "result": 75.7, "unit": "%"}, {"measurement": "inhibition", "setting": "Thailand/16681/1984, Concentration 198.0 uM, Number of replicates 2.0, Standard deviation 0.019135343573522066 %", "result": 67, "unit": "%"}]}
{"smiles": "O=Cc1ccc(N2CCC(C(=O)Nc3ncc(C(F)(F)F)cc3Cl)CC2)cc1", "values": [{"measurement": "inhibition", "setting": "[1]", "result": 11.8, "unit": "%"}]}
{"smiles": "Cc1cc(N)cc(CNc2cccc3c(CO)cc(C)nc23)c1", "values": [{"measurement": "inhibition", "setting": "Thailand/16681/1984, Concentration 49.95 uM, Number of replicates 2.0, Standard deviation 2.268676515546947 %", "result": 34.9, "unit": "%"}, {"measurement": "inhibition", "setting": "Thailand/16681/1984, Concentration 99.9 uM, Number of replicates 2.0, Standard deviation 1.0884002159453274 %", "result": 63.5, "unit": "%"}]}
{"smiles": "Cc1cc(CO)c2cccc(Cc3cccc(C(=O)NCc4ccc(C(N)=O)cc4)c3)c2n1", "values": [{"measurement": "inhibition", "setting": "Thailand/16681/1984, Concentration 49.95 uM, Number of replicates 2.0, Standard deviation 1.5788782649320652 %", "result": -6.46, "unit": "%"}, {"measurement": "inhibition", "setting": "Thailand/16681/1984, Concentration 99.9 uM, Number of replicates 2.0, Standard deviation 2.3363374645660926 %", "result": -3.45, "unit": "%"}]}
{"smiles": "Cc1cc(CO)c2cccc(Cc3ccccc3C(=O)NCCc3ncc[nH]3)c2n1", "values": [{"measurement": "inhibition", "setting": "Thailand/16681/1984, Concentration 49.95 uM, Number of replicates 2.0, Standard deviation 0.3032711887954129 %", "result": 14.1, "unit": "%"}, {"measurement": "inhibition", "setting": "Thailand/16681/1984, Concentration 99.9 uM, Number of replicates 2.0, Standard deviation 0.18110062477906652 %", "result": 34.2, "unit": "%"}]}
{"smiles": "Cc1cc(CO)c2cccc(CC(=O)NCC(N)=O)c2n1", "values": [{"measurement": "inhibition", "setting": "Thailand/16681/1984, Concentration 49.95 uM, Number of replicates 2.0, Standard deviation 1.3653333333441007 %", "result": -7.85, "unit": "%"}, {"measurement": "inhibition", "setting": "Thailand/16681/1984, Concentration 99.9 uM, Number of replicates 2.0, Standard deviation 0.5261932884148693 %", "result": -6.61, "unit": "%"}]}
{"smiles": "Cc1cc(CO)c2cccc(Cc3cccc(C(=O)NCCc4ncc[nH]4)c3)c2n1", "values": [{"measurement": "inhibition", "setting": "Thailand/16681/1984, Concentration 49.95 uM, Number of replicates 2.0, Standard deviation 2.0725920117726813 %", "result": -4.03, "unit": "%"}, {"measurement": "inhibition", "setting": "Thailand/16681/1984, Concentration 99.9 uM, Number of replicates 2.0, Standard deviation 0.8997522707097182 %", "result": 1.59, "unit": "%"}]}
{"smiles": "Cc1cc(N)cc(CNC(=O)Cc2cccc3c(CO)cc(C)nc23)c1", "values": [{"measurement": "inhibition", "setting": "Thailand/16681/1984, Concentration 49.95 uM, Number of replicates 2.0, Standard deviation 0.21775017554498763 %", "result": 39.7, "unit": "%"}, {"measurement": "inhibition", "setting": "Thailand/16681/1984, Concentration 99.9 uM, Number of replicates 2.0, Standard deviation 1.7887257377938661 %", "result": 61.7, "unit": "%"}]}
{"smiles": "Cc1cc(CO)c2cccc(CC(=O)NCc3ccc(C(N)=O)cc3)c2n1", "values": [{"measurement": "inhibition", "setting": "Thailand/16681/1984, Concentration 49.95 uM, Number of replicates 2.0, Standard deviation 0.824600056542549 %", "result": -4.43, "unit": "%"}, {"measurement": "inhibition", "setting": "Thailand/16681/1984, Concentration 99.9 uM, Number of replicates 2.0, Standard deviation 0.5940444883081935 %", "result": 2.19, "unit": "%"}]}
{"smiles": "Cc1cc(CO)c2cccc(NCc3ccc(C(N)=O)cc3)c2n1", "values": [{"measurement": "inhibition", "setting": "Thailand/16681/1984, Concentration 49.95 uM, Number of replicates 2.0, Standard deviation 1.5291755401543807 %", "result": 1.6, "unit": "%"}, {"measurement": "inhibition", "setting": "Thailand/16681/1984, Concentration 99.9 uM, Number of replicates 2.0, Standard deviation 0.4954793626184345 %", "result": 6.67, "unit": "%"}]}
{"smiles": "Cc1cc(N)cc(CNC(=O)c2cccc(Cc3cccc4c(CO)cc(C)nc34)c2)c1", "values": [{"measurement": "inhibition", "setting": "Thailand/16681/1984, Concentration 49.95 uM, Number of replicates 2.0, Standard deviation 0.2659014326821377 %", "result": 29.9, "unit": "%"}, {"measurement": "inhibition", "setting": "Thailand/16681/1984, Concentration 99.9 uM, Number of replicates 2.0, Standard deviation 1.3431613936290656 %", "result": 54.9, "unit": "%"}]}
{"smiles": "Cc1cc(CO)c2cccc(NCc3ccc(S(N)(=O)=O)cc3)c2n1", "values": [{"measurement": "inhibition", "setting": "Thailand/16681/1984, Concentration 49.95 uM, Number of replicates 2.0, Standard deviation 1.2377055953825635 %", "result": 8.26, "unit": "%"}, {"measurement": "inhibition", "setting": "Thailand/16681/1984, Concentration 99.9 uM, Number of replicates 2.0, Standard deviation 1.691711110367126 %", "result": 17.2, "unit": "%"}]}
{"smiles": "Cc1cc(CO)c2cccc(CC(=O)NCCc3ncc[nH]3)c2n1", "values": [{"measurement": "inhibition", "setting": "Thailand/16681/1984, Concentration 49.95 uM, Number of replicates 2.0, Standard deviation 0.7345959673097169 %", "result": 39.1, "unit": "%"}, {"measurement": "inhibition", "setting": "Thailand/16681/1984, Concentration 99.9 uM, Number of replicates 2.0, Standard deviation 0.015925439590932376 %", "result": 77.7, "unit": "%"}]}
{"smiles": "Cc1cc(CO)c2cccc(Cc3cccc(C(=O)NCc4c(C)noc4C)c3)c2n1", "values": [{"measurement": "inhibition", "setting": "Thailand/16681/1984, Concentration 49.95 uM, Number of replicates 2.0, Standard deviation 0.7006856245222158 %", "result": 1.58, "unit": "%"}, {"measurement": "inhibition", "setting": "Thailand/16681/1984, Concentration 99.9 uM, Number of replicates 2.0, Standard deviation 0.008623919554905093 %", "result": 5.27, "unit": "%"}]}
{"smiles": "CSCC[C@H](NC(=O)OC(C)(C)C)C(=O)N1CCC[C@H]1C(=O)Nc1ccc(CN)cc1", "values": [{"measurement": "inhibition", "setting": "Thailand/16681/1984, Concentration 49.5 uM, Number of replicates 2.0, Standard deviation 0.5873455681071067 %", "result": 0.345, "unit": "%"}, {"measurement": "inhibition", "setting": "Thailand/16681/1984, Concentration 99.01 uM, Number of replicates 2.0, Standard deviation 0.9875045381203101 %", "result": 1.56, "unit": "%"}, {"measurement": "inhibition", "setting": "Thailand/16681/1984, Concentration 198.0 uM, Number of replicates 2.0, Standard deviation 0.49996007837732465 %", "result": 2.5, "unit": "%"}]}
